Source: PubChem
In the library only some 7.4% were active in any assay of this set; here they are far more common.
Rab9 promoter act – activates the Rab9 promoter | Huh7 Rab9 promoter-luciferase reporter, luminescence, 24 h | Potency, µM (top dose mostly 9.22 µM), for inactives: top-dose activation, negative = inhibition, most hits filed as activators | actives 2.8% (n = 320,000) | AID 485297; note: % of control where 0% means no effect; nearly all actives have a fitted effect of over 60% in size
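Steps: seed 1500 Huh7 Rab9-luc cells per well, rest 2 h at 37 °C; add compound in DMSO; incubate 24 h; add luciferase reagent, 10 min ambient; read luminescence.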
FLuc counter – inhibits or activates purified firefly luciferase, miR-21 counter-screen | purified FLuc, Km substrates, luminescence inhibition | Potency, µM (titrated, usually from 57.5 µM), for inactives: at the top dose activity change, negative = inhibition, most hits filed as inhibitors | actives 6.9% (n = 360,000) | AID 588342 | P08659;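 note: plate controls were vehicle for no effect and reference inhibitor for full effect; nearly all actives have a fitted effect of over 55% in size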
Target sequence (P08659 whole entry, looked up): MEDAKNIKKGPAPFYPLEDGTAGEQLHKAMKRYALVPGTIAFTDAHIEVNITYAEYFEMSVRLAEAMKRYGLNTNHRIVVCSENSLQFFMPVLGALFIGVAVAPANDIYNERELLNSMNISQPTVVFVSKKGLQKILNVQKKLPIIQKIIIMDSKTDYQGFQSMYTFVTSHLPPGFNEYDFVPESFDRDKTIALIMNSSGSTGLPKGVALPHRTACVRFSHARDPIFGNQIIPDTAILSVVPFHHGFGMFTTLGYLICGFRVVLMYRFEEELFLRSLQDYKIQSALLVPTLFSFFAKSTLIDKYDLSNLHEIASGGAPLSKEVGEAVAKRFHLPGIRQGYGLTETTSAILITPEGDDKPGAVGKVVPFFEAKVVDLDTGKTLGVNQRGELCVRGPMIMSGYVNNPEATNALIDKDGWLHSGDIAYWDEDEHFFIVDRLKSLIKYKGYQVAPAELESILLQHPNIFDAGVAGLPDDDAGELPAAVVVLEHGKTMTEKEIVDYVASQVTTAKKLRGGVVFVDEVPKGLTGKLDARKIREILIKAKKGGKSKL
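Biochemical qHTS of compounds, final roughly 60 µM downward over six points, against 10 nM purified firefly luciferase using Km concentrations of substrates (10 uM D-luciferin, 10 uM ATP) in Tris acetate pH 7.5 buffer; luminescence output.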
KinaseGlo FLuc – Kinase-Glo luciferase inhibition (counter-screen); Q27757; Kinase-Glo luciferase, ATP luminescence, 8 min; Potency, µM (top dose mostly 38.3 µM), without a hit: at the highest dose activity change, negative = inhibition, actives largely listed as inhibitors; actives 0.28% (n = 200,000); AID 1379; note: % is set by controls: 0 for no effect and ±100 for the full control effect; nearly all actives have a fitted effect of over 60% in size
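Luminescence was the read-out, taken after 8-minute incubation at ambient temperature. Luciferase turned over luciferin with 10 uM ATP in imidazole pH 7.2 buffer containing KCl, MgCl2, Tween 20 and BSA.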
NPC1 prom act – activates the NPC1 promoter | actives 2.4% (n = 320,000) | Potency, µM (titrated, usually from 9.22 µM), without a hit: top-dose activation, most hits filed as activators | Huh7 NPC1 promoter luciferase reporter, 24 h; note: % of control where 0% means no effect; nearly all actives have a fitted effect of over 60% in size
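Readout is luciferase luminescence, reflecting NPC1 promoter activation in stably transfected Huh7 cells after 24 h compound exposure at 37 °C in reduced-serum medium with 10% FBS.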
ELG1 genotoxic – inducers of genotoxicity in HEK293T ELG1-luciferase cells. HEK293T ELG1-luciferase reporter, luminescence, 16 h. Potency, µM (top dose mostly 46 µM), inactives show top-dose activity change, positive = activation, hits mostly activators. actives 1.3% (n = 330,000). AID 504466; note: % of control where 0% means no effect; nearly all actives have a fitted effect of over 60% in size
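HEK293T cells expressing luciferase-tagged ELG1 were exposed to compound or DMSO vehicle for 16 hr at 37 °C and 5% CO2. Luciferase activity was then measured with ONE-Glo after 30 min at room temperature.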
SMN2 splice up – enhancers of SMN2 splice variant expression | actives 2.8% (n = 210,000) | Potency, µM (series often up to 46.1 µM), without a hit: at the highest dose activity change, positive = activation, hits mostly activators | HEK293 SMN2-luciferase splicing reporter, luminescence, 30-36 h | AID 1458; note: % of control where 0% means no effect; nearly all actives have a fitted effect of over 55% in size
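HEK293 cells carry an SMN2 […]–luciferase reporter in which exon 7 inclusion puts luciferase in frame. Cells were plated 10-12 h before compound addition, then incubated 30-36 h at 37C. ONE-Glo luminescence was read; sodium butyrate at 4.5 mM final served as control.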
* marks the source's active call; other numbers are inactive results; ! = not confirmed by another sample. Calls come from the whole dose curve; as a rule, active = well fitted curve in the direction sought with a large enough effect; inconclusive = small, poorly fitted or top-dose-only effect, or another doubt; inactive = no such curve, though single readings can be large; an effect the other way counts as inactive or inconclusive. Potency is the fitted concentration of half-maximal effect.

For COc1cccc(C(=O)OCC(=O)N2CCc3ccccc32)c1OC the results were Rab9 promoter act 27.1%, FLuc counter 10.7µM*, NPC1 prom act 20.2% and ELG1 genotoxic inconclusive.
For CC[C@H](C)C(=O)O[C@H]1C[C@@H](C)C=C2C=C[C@H](C)[C@H](CC[C@@H]3C[C@@H](O)CC(=O)O3)[C@H]21 the results were Rab9 promoter act 0.1%, FLuc counter 3.8%, KinaseGlo FLuc -1.9%, NPC1 prom act 2.7%, ELG1 genotoxic -0.5% and SMN2 splice up 15.8µM*!.
`Cn1nc(C(=O)Nc2nc3ccccc3[nH]2)c2ccccc2c1=O` gave Rab9 promoter act inconclusive, FLuc counter -16.9%, KinaseGlo FLuc -1.4%, NPC1 prom act 12.8%, ELG1 genotoxic 3.5% and SMN2 splice up 13.8%.
For CNC(=O)c1c(NC(=O)c2cccc(C)c2)sc2c1CCC2 the results were Rab9 promoter act inconclusive, FLuc counter 21.3µM*, NPC1 prom act inconclusive and ELG1 genotoxic inconclusive.
Screening COc1ccccc1-c1ccc(SCc2cccc(F)c2)nn1 returned Rab9 promoter act 19.0%, FLuc counter 23.9µM*, KinaseGlo FLuc 0.2%, NPC1 prom act 11.8%, ELG1 genotoxic 7.0% and SMN2 splice up 22.8%.
Screening Cc1ccc(NC(=O)CNC(=O)c2ccco2)cc1 returned Rab9 promoter act 3.98µM*, FLuc counter inconclusive, NPC1 prom act inconclusive and ELG1 genotoxic 16.8%.
Screening Cc1ccccc1C(=O)Nc1ccc(Br)cn1 returned Rab9 promoter act 3.55µM*, FLuc counter 10.7µM*, NPC1 prom act inconclusive and ELG1 genotoxic 9.2µM*.
Screening COC(=O)c1sc2nc3c(cc2c1N)CCCC3 returned Rab9 promoter act 0.501µM*, FLuc counter 3.01µM*, KinaseGlo FLuc -24.6%, NPC1 prom act 1.41µM*, ELG1 genotoxic inconclusive and SMN2 splice up 10µM*.
COc1cc(NC(=O)c2ccccc2)c(OC)cc1Cl was read as Rab9 promoter act 0.3%, FLuc counter -16.6%, KinaseGlo FLuc 3.7%, NPC1 prom act 1.9%, ELG1 genotoxic -0.4% and SMN2 splice up 10.7%.
COc1ccc(-n2nc3ccc(NC(=O)c4ccc(C#N)cc4F)cc3n2)cc1Cl was read as FLuc counter -1.7% and SMN2 splice up 8.0%.
For Nc1cc(=O)[nH]c2nnc(SCC(=O)Nc3cccc4ccccc34)n12 the results were Rab9 promoter act 0.7%, FLuc counter 7.5%, NPC1 prom act 3.1% and ELG1 genotoxic -1.6%.
Cc1csc(NC(=O)CCc2c(C)nc3cc(-c4cccc(F)c4)nn3c2C)n1 was read as Rab9 promoter act -6.7%, FLuc counter 6.3%, KinaseGlo FLuc -2.4%, NPC1 prom act -0.4%, ELG1 genotoxic -10.6% and SMN2 splice up -43.8%.
`CCN1CCN(C(CNS(=O)(=O)c2ccc(Br)cc2)c2cccnc2)CC1` (stereo not drawn) gave Rab9 promoter act 0.3%, FLuc counter -0.8%, NPC1 prom act -0.8% and ELG1 genotoxic 2.2%.
`Cc1ccc(Nc2c(-c3ccc(N4CCOCC4)cc3)nc3c(C)cccn23)cc1` gave FLuc counter -15.0% and SMN2 splice up 5.7%.
O=C1C(Cl)=C(NCC2CCCO2)C(=O)N1CCc1ccccc1 (stereo not drawn) was read as Rab9 promoter act inconclusive, FLuc counter 15.1µM*, KinaseGlo FLuc 0.3%, NPC1 prom act inconclusive, ELG1 genotoxic inconclusive and SMN2 splice up 12.6µM*.
Screening Cc1ccc(S(=O)(=O)N(CC(=O)NC2CC2)c2ccc(C)c(Cl)c2)cc1 returned Rab9 promoter act 3.4%, FLuc counter -0.6%, NPC1 prom act 8.5% and ELG1 genotoxic -2.1%.
O=C(O)c1ccc(-c2nc3ccccc3s2)o1 was read as Rab9 promoter act inconclusive, FLuc counter 6.01µM*, NPC1 prom act inconclusive and ELG1 genotoxic 12.3%.
Screening O=C(CCS(=O)(=O)Cc1ccccc1F)NCc1ccccc1Cl returned Rab9 promoter act 4.9%, FLuc counter 1.2%, KinaseGlo FLuc 1.2%, NPC1 prom act -1.6%, ELG1 genotoxic 0.1% and SMN2 splice up 8.1%.
Cn1ccc(C(=O)N/N=C/c2cccnc2)n1 was read as Rab9 promoter act -0.4%, FLuc counter -6.3%, NPC1 prom act 6.2% and ELG1 genotoxic 1.9%.
Screening C=CCNC(=O)N1CCCC(C(=O)c2cccc(OC(C)C)c2)C1 (stereo not drawn) returned Rab9 promoter act 3.55µM*, FLuc counter 16.9µM*, NPC1 prom act inconclusive and ELG1 genotoxic inconclusive.
COc1cccc(C(=O)Oc2ccc3ccc(O)cc3c2)c1 was read as Rab9 promoter act 3.9%, FLuc counter 6.01µM*, NPC1 prom act -0.4% and ELG1 genotoxic 1.0%.
For COC(=O)c1c(-c2ccccc2)c[nH]c1C the results were Rab9 promoter act -0.6%, FLuc counter 26.9µM*, NPC1 prom act 3.4% and ELG1 genotoxic 10.8%.
`CCC(=O)Nc1cccc(NC(=S)NC(=O)c2ccc(Cl)cc2)c1` gave Rab9 promoter act 3.55µM*, FLuc counter -20.5%, KinaseGlo FLuc 2.8%, NPC1 prom act inconclusive, ELG1 genotoxic 14.7% and SMN2 splice up inconclusive.
Screening COc1ccc(NC(=O)CN2CCCCC2)c([N+](=O)[O-])c1 returned Rab9 promoter act 10.7%, FLuc counter inconclusive, KinaseGlo FLuc 2.9%, NPC1 prom act 24.2%, ELG1 genotoxic 7.3% and SMN2 splice up 29.3%.
CCOC(=O)c1ccccc1NC(=O)CSc1ccc(-c2sc(C)nc2C)nn1 was read as FLuc counter -12.6%.
Cc1ccc(F)cc1NC(=O)C1C2CCC(O2)C1C(=O)O (stereo not drawn) was read as Rab9 promoter act 6.7%, FLuc counter 4.0%, NPC1 prom act -5.2% and ELG1 genotoxic 11.0%.
Screening O=C1/C(=C/c2ccc(O)cc2)SC(=S)N1Cc1cccnc1 returned Rab9 promoter act 0.4%, FLuc counter -4.7%, KinaseGlo FLuc -1.7%, NPC1 prom act 1.9%, ELG1 genotoxic 7.5% and SMN2 splice up -4.0%.
For Cc1c(Cl)cccc1NC(=O)CC(c1ccc(F)cc1)N1Cc2ccccc2C1=O (stereo not drawn) the results were FLuc counter -14.6%.
